A short description of assay [1]: qHTS assay for small molecule agonists of the p53 signaling pathway (AID 651631; calls by dose curve; further: nearly all actives have a fitted effect of over 15% in size). The procedure, abridged: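 We treat p53RE-bla HCT-116 cells with compounds for 16 h at 37 °C, add LiveBLAzer B/G FRET substrate for 2 h at room temperature, and measure fluorescence intensity.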
For orientation: In qHTS, concentration-response curves come from the screen itself.

Assay [2] in a line: qHTS assay for small molecules that induce genotoxicity in human embryonic kidney cells expressing luciferase-tagged ATAD5 (AID 651632). Further: nearly all actives have a fitted effect of over 15% in size. The procedure, abridged: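 Luminescence read-out: after 16 hr compound exposure at 37C, ATAD5-luciferase HEK293T cells received Amplite, 30 min RT, then CCD imaging. A rise in signal marks genotoxic stress.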
The nature of assay [3]: qHTS assay for small molecule agonists of the p53 signaling pathway - cell viability (AID 651633; calls by dose curve;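 further: p53RE-bla HCT reporter cells with a stable beta-lactamase p53 reporter; series mostly up to about 83 µM; nearly all actives have a fitted effect of over 30% in size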). In short, it runs like this:
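p53RE-bla cells, seeded at 4,000 per well and rested 5 h at 37 C/5% CO2, received compounds in DMSO for 16 h at 37 C. CellTiter-Glo was then added, and luminescence was read after 30 min at room temperature to gauge cytotoxicity.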

The nature of assay [4]: qHTS assay for small molecule disruptors of the mitochondrial membrane potential - cell viability (AID 720634; calls by dose curve;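 further: human HepG2 liver cancer cells; series mostly up to about 83 µM; nearly all actives have a fitted effect of over 20% in size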). In short, it runs like this:
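Luminescence from CellTiter-Glo (ATP content) gave viability in HepG2 cells, read in the same wells as the MMP dye assay after 1 hr compound exposure at 37 C.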

The nature of assay [5]: qHTS assay for small molecule disruptors of the mitochondrial membrane potential (AID 720635). Further: potency means the concentration at half of the fitted maximal effect. The procedure, abridged: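 HepG2 cells (2,000/well) attached overnight at 37C, then took compound for 1 hr at 37C, 5% CO2. Mito-MPS dye was added for 30 min; fluorescence was read at 490/535 nm (monomers) and 540/590 nm (aggregates).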
Assay [6] is described as follows: qHTS assay to test for compound auto fluorescence at 590 nm (red) in HepG2 cells (AID 720674). In short, it runs like this: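 Rose Bengal sodium served as the red fluorophore standard. HepG2 monolayers (overnight attachment, MEM with 10% FBS) were exposed to test compounds for 1 hr at 37 C and read at Ex 540/Em 590 nm.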
Assay [7] can be described thus: qHTS assay to test for compound auto fluorescence at 460 nm (blue) in HEK293 cells (AID 720678). In short, it runs like this: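 Blue-channel (Ex/Em 405/460 nm) intensity measured in HEK293 cultures after overnight compound exposure at 37C; signal expressed relative to triamterene. Cells plated 2,000 per well in 10% dialyzed FBS medium and allowed 4-5 hr to attach.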

Assay [8] can be described thus: qHTS assay to test for compound auto fluorescence at 590 nm (red) in HEK293 cells (AID 720679). In short, it runs like this: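 Red-channel autofluorescence (Ex/Em 540/590 nm; Rose Bengal sodium reference) was measured after overnight 37C, 5% CO2 exposure of attached HEK293 cells, 2,000 per well in medium with 10% dialyzed FBS.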
The nature of assay [9]: qHTS assay to test for compound auto fluorescence at 535 nm (green) in HepG2 cells (AID 720675).
Assay [10] in a line: qHTS assay for small molecules that induce genotoxicity in human embryonic kidney cells expressing luciferase-tagged ATAD5 - cell viability (AID 651634; calls by dose curve; further: nearly all actives have a fitted effect of over 25% in size). In short, it runs like this: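 HEK293T ATAD5-luc cells, 2,000/well; compound 15.5 hr, 37C/5% CO2; CellTiter-Fluor 30 min, 37C; fluorescence read.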

Where “and” joins values, the source holds several entries; their conditions need not be identical. Equal entries are not always repeated. Records with an inconclusive call do not appear. A structure can be active in one record and inactive in another. Calls of active or inactive are those of the source. Unless noted, the call rests on the fitted dose curve; in most records, active means well fitted curve in the direction sought with a large enough effect in the repeat runs; inconclusive means weak or mixed curves; inactive means no such curve, though single readings can be large; an effect the other way counts as inactive or inconclusive.
On the % scale 0 is the no-effect control and ±100 the full control effect.

As to `O=c1n(Cl)c(=O)n(Cl)c(=O)n1Cl`, the compound was classed as inactive in [1], in [2], in assay [3], in assay [6], in assay [7] and in [8]. The Potency result in [4] and in [5] was “inactive” in each case.

As for `[N-]=[N+]=[N-]`, the compound was classed as inactive in assay [1], in assay [2], in [3], in [6], in assay [9] and in assay [7]. For the same compound, the compound was classed as inactive in assay [8]. The Potency result in assay [4] and in assay [5] was “inactive” throughout.

Consider `CC(C)OC(=O)Nc1cccc(Cl)c1`, for which the call in [1], in [2], in assay [3], in [10], in [6] and in assay [9] was inactive. Also, the compound was called inactive in [7] and in assay [8]. The Potency in assay [5] is 47.9 µM (active) and 24.3 µM (active).

Regarding `COP(N)(=O)SC` (configuration not stated), the result in [1], in assay [2], in assay [3], in [6], in assay [9] and in [7] was inactive. The result in assay [8] was inactive. Moreover, the Potency result in assay [4] and in [5] was “inactive” throughout.

Take `C=CCO`: the call in assay [1], in assay [2], in [3], in assay [6], in assay [9] and in assay [7] was inactive. The call in assay [8] was inactive. Also, the Potency result in assay [4] and in assay [5] was “inactive” each time.

For the compound `O=NN1CCCC1`, the compound was called inactive in [1], in assay [2], in [3], in assay [6], in assay [9] and in assay [7]. Besides, the call in assay [8] was inactive. Further, the Potency result in assay [4] and in [5] was “inactive” in each case.

For the compound `c1cc2c3c(cccc3c1)CC2`, the call in assay [1], in assay [2], in assay [3], in assay [6], in [7] and in assay [8] was inactive. Moreover, the Potency result in assay [4] and in [5] was “inactive” in each case.

Regarding `CCCCCCCCCl`, the call in assay [1], in [2], in [3], in [6], in [9] and in [7] was inactive. Moreover, in assay [8], the call was inactive. Further, the Potency result in assay [4] and in [5] was “inactive” in each case.

Regarding `c1ccc(-c2ccccc2)cc1`, the call in [1], in assay [2], in assay [3], in [6], in assay [9] and in [7] was inactive. Moreover, the result in [8] was inactive. The Potency entry in assay [4] and in assay [5] was “inactive” in each case.

On to `CN=C=S`, for which the compound was classed as inactive in assay [1], in assay [2], in assay [3], in assay [6], in [7] and in assay [8]. The Potency entry in assay [4] and in assay [5] was “inactive” throughout.

In the case of `Cc1cc(-c2cc(C)c(N)c(C)c2)cc(C)c1N`, the result in [1], in [2], in [3], in assay [10], in assay [6] and in [9] was inactive. Also, the call in assay [7] and in assay [8] was inactive. Also, the Potency entry in assay [4] was “inactive”.

Turning to `CON(C)C(=O)Nc1ccc(Cl)c(Cl)c1`, the compound was called inactive in [1], in [2], in assay [3], in [10], in assay [6] and in assay [9]. Further, the call in assay [7] and in assay [8] was inactive. Further, the Potency in assay [5] is 61.4 µM (active) and 43.3 µM (active).

As for `O=S(=O)(c1ccc(O)cc1)c1ccc(O)cc1`, the outcome in [1], in assay [2], in [3], in assay [6], in [9] and in [7] was inactive. Further, the result in [8] was inactive. The Potency entry in assay [4] was “inactive”.

As for `CCCC1COC(Cn2cncn2)(c2ccc(Cl)cc2Cl)O1` (configuration not stated), the outcome in assay [1], in assay [2], in assay [3], in assay [10], in assay [6] and in assay [7] was inactive. Moreover, in [8], the call was inactive. The Potency entry in assay [4] was “inactive”.

Consider `NCCc1ccc(O)cc1`, for which the result in assay [1], in [2], in assay [3], in [6], in assay [7] and in assay [8] was inactive. For the same compound, the Potency result in [4] and in assay [5] was “inactive” throughout.

As to `CCC[CH2][Sn]([Cl])([Cl])[Cl]`, the call in assay [1], in [2], in assay [3], in assay [6], in [9] and in assay [7] was inactive. Moreover, in assay [8], the compound was classed as inactive. Also, the Potency result in [4] and in assay [5] was “inactive” in each case.

For the compound `ClCCBr`, the result in [1], in assay [2], in [3], in assay [6], in assay [7] and in [8] was inactive. The Potency entry in assay [4] and in assay [5] was “inactive” in each case.

Regarding `CCc1cccc(C)c1N(C(=O)CCl)C(C)COC` (configuration not stated), the call in assay [1], in [2], in [3], in [6], in [7] and in assay [8] was inactive. Moreover, the Potency result in assay [4] and in assay [5] was “inactive” in each case.

Regarding `CCN(CC)CCO`, the compound was classed as inactive in [1], in assay [2], in assay [3], in assay [6], in assay [9] and in [7]. The result in assay [8] was inactive. Further, the Potency entry in assay [4] and in assay [5] was “inactive” each time.

Turning to `CCC12COCN1COC2`, the outcome in assay [1], in assay [2], in assay [3], in assay [10], in assay [6] and in assay [7] was inactive. The compound was called inactive in assay [8]. Further, in [4], the Potency result was “inactive”.

For `OC(O)C(Cl)(Cl)Cl`, the call in assay [1], in assay [2], in assay [3], in assay [6], in [7] and in assay [8] was inactive. The Potency entry in assay [4] and in assay [5] was “inactive” throughout.

On to `Oc1ccccc1Cl`, for which the outcome in [1], in assay [2], in assay [3], in assay [6], in assay [9] and in [7] was inactive. For the same compound, the compound was called inactive in assay [8]. The Potency entry in assay [4] and in assay [5] was “inactive” throughout.

In the case of `C=C(C)CCl`, the activation in assay [1] was -2.09% [at 8.3 µM] (inactive). Also, the result in assay [2], in [3], in assay [6], in [7] and in assay [8] was inactive. Besides, the Potency result in assay [4] and in [5] was “inactive” each time.

In the case of `C1CC2OC2CC1C1CO1` (configuration not stated), the result in assay [2], in [3], in [6], in assay [9], in [7] and in assay [8] was inactive. Moreover, the Potency entry in assay [4] and in assay [5] was “inactive” throughout.

In the case of `CC(C#N)CCC#N` (configuration not stated), the call in assay [1], in assay [2], in [3], in assay [6], in assay [7] and in [8] was inactive.

For the compound `Cc1ccc([N+](=O)[O-])cc1C`, the result in assay [2], in assay [3], in assay [6], in assay [9], in [7] and in [8] was inactive. Moreover, the Potency result in [4] was “inactive”. Moreover, the Potency in assay [5] was 47.7 µM (active) and inactive.

Take `CCCCN(CCCC)SN(C)C(=O)Oc1cccc2c1OC(C)(C)C2`: the compound was classed as inactive in assay [2], in [10], in assay [6], in assay [9], in assay [7] and in [8]. Also, in [4], the Potency entry was “inactive”. Further, the Potency in assay [5] was 62.1 µM (active).

With `CN1C(=O)CN=C(c2ccccc2)c2cc(Cl)ccc21`, the result in assay [1], in assay [3], in [10], in [6], in assay [9] and in [7] was inactive. Besides, the call in assay [8] was inactive. Besides, the Potency result in assay [4] and in [5] was “inactive” throughout.

With `C1CN2CCN1CC2`, the result in [2], in assay [3], in [10], in assay [6], in assay [9] and in [7] was inactive. Also, the compound was classed as inactive in [8].

The record behind these values is PubChem BioAssay (Tox21).
